# Data taken from article PMC7862700, “An all-to-all approach to the identification of sequence-specific readers for epigenetic DNA modifications on cytosine”.
# How the values were obtained:
# Experiment in all cases: DAPPL (digital affinity profiling via proximity ligation, sequencing); 10 mM Tris-HCl pH 7.5, 50 mM NaCl, 1 mM DTT, 4% glycerol, room temperature, 30 min; GST-TFs on glutathione beads, 16-mer random dsDNA library, 0.1% formaldehyde crosslink after washing; high values mean tight binding
# Conditions in all cases: protein: recombinant; tags: N-terminal GST; dsDNA, one strand shown
# FLI1 = target: T1, FLI1 (Homo sapiens, UniProt Q01543 1-452)
# T1 sequence: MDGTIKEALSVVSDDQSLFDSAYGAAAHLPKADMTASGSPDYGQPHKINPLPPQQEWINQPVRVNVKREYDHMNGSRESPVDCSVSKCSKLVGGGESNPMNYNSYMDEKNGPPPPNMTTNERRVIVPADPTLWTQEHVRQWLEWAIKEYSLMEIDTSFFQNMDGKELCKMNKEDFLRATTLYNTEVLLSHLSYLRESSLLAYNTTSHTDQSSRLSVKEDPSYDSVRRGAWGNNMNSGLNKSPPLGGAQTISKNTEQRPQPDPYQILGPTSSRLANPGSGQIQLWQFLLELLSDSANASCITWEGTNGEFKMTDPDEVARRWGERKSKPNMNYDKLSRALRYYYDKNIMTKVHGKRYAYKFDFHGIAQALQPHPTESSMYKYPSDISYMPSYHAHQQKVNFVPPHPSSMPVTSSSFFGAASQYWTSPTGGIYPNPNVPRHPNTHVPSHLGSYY
# Outline: (§1)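 After expression in yeast as GST fusions, human transcription factors were bound to glutathione beads, DNA-barcoded and mixed with a tag-only sample. The pools were incubated with 200 nmole of a 16-mer random double-stranded DNA library in Tris/NaCl/DTT/glycerol buffer (30 min, room temperature), washed and crosslinked with 0.1% formaldehyde. Proximity ligation with BsaI/T4 ligase ran for 1 h at 37 °C, before PCR amplification and sequencing on an Illumina NextSeq500. Binding signal is a hexamer's read frequency for a factor divided by its frequency for the tag-only sample.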
# ELK1 = target: T2, ELK1 (Homo sapiens, UniProt P19419 1-428)
# T2 sequence: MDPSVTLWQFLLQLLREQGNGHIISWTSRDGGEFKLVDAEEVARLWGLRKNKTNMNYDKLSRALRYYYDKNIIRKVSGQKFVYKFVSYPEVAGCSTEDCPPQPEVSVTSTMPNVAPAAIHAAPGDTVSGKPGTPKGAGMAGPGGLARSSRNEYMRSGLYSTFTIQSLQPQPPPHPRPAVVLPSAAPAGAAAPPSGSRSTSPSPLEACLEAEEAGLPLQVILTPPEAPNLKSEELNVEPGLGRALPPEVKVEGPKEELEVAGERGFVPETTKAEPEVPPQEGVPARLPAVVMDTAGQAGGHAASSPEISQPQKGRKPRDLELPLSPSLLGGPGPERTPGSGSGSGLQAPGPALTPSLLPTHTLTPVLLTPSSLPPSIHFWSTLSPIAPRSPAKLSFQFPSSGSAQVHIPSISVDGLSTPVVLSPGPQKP
# Outline: as §1
# GABPA = target: T3, GABPA (Homo sapiens, UniProt Q06546 1-454)
# T3 sequence: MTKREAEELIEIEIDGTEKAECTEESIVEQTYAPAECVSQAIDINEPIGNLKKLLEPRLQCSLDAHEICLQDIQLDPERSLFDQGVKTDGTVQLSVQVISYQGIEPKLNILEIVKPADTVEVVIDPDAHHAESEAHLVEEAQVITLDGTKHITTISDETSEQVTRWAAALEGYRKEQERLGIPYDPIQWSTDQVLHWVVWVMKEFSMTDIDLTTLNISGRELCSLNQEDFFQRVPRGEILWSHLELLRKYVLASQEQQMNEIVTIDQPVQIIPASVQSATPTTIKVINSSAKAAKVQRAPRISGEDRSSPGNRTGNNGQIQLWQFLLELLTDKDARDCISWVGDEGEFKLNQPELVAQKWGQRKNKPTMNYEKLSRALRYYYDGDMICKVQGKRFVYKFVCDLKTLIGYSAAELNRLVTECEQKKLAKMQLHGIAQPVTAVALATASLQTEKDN
# Outline: as §1
# ERG = target: T4, ERG (Homo sapiens, UniProt P11308 1-479)
# T4 sequence: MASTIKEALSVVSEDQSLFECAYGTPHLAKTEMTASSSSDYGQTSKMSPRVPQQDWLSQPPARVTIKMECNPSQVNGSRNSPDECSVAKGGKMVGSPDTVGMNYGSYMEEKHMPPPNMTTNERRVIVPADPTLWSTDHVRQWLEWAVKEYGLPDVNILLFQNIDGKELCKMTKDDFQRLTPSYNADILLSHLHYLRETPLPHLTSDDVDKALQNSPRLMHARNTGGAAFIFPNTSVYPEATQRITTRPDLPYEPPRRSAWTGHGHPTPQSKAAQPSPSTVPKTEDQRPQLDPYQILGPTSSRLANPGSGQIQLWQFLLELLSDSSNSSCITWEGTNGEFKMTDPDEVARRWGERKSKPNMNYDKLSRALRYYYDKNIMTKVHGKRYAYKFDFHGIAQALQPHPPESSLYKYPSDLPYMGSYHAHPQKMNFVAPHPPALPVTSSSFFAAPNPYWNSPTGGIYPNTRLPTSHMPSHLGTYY
# Outline: as §1
# ELF1 = ELF1 (Homo sapiens, UniProt P32519 1-619)
# Outline: as §1
# EHF = target: T5, EHF (Homo sapiens, UniProt Q9NZC4 1-300)
# T5 sequence: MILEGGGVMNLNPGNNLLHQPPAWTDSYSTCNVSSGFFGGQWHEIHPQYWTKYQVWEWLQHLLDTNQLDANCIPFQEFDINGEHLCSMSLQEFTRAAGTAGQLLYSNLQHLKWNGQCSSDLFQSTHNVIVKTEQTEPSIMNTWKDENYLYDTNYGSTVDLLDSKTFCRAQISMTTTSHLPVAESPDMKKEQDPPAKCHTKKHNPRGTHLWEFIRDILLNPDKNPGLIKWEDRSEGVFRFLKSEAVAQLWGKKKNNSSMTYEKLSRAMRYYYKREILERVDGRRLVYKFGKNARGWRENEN
# Outline: as §1
# SPI1 = SPI1 (Homo sapiens, UniProt P17947 1-270)
# Outline: as §1
# SPIB = SPIB (Homo sapiens, UniProt Q01892 1-262)
# Outline: as §1
# ELK3 = target: T6, ELK3 (Homo sapiens, UniProt P41970 1-407)
# T6 sequence: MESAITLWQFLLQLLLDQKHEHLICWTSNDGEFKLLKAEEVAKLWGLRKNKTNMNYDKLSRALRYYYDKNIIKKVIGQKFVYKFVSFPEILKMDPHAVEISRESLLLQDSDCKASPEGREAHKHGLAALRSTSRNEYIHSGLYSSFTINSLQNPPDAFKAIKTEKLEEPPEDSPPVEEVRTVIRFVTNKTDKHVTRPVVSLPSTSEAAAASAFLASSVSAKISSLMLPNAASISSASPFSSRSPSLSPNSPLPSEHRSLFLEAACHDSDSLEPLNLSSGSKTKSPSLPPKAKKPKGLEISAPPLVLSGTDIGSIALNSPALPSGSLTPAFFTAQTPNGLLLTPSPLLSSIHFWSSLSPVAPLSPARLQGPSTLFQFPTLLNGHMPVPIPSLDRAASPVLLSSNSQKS
# Outline: as §1
# Sequence of SPIB (Q01892 whole entry): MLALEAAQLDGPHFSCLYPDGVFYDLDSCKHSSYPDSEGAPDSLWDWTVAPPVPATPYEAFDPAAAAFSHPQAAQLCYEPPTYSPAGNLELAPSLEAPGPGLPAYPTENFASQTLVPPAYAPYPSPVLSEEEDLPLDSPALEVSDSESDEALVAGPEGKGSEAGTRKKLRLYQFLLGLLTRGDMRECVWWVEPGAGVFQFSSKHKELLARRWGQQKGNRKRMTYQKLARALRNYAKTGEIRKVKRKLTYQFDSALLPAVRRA
# Sequence of ELF1 (P32519 whole entry): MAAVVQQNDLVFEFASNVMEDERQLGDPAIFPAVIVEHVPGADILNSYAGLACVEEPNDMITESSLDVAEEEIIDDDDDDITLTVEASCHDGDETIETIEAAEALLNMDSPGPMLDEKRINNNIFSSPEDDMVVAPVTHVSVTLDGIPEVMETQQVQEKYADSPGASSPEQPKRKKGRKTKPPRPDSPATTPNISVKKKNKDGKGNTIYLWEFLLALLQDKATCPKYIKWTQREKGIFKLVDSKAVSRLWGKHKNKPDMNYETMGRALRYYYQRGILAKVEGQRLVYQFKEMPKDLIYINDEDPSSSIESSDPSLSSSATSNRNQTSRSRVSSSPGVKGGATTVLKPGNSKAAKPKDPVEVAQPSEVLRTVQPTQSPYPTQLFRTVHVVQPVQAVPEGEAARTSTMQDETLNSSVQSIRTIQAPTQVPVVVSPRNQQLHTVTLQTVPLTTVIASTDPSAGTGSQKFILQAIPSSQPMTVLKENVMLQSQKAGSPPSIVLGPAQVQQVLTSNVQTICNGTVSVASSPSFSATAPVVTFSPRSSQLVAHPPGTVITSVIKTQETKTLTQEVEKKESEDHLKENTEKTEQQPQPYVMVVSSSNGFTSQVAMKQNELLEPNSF
sequence,measurement,setting,value
TATTAA,binding signal,FLI1,"1.17 fold enrichment (6-mer frequency, TF over GST control)"
same,binding signal,ELK1,"1.13 fold enrichment (6-mer frequency, TF over GST control)"
same,binding signal,GABPA,"1.16 fold enrichment (6-mer frequency, TF over GST control)"
same,binding signal,ERG,"1.12 fold enrichment (6-mer frequency, TF over GST control)"
same,binding signal,ELF1,"1.22 fold enrichment (6-mer frequency, TF over GST control)"
same,binding signal,EHF,"1.09 fold enrichment (6-mer frequency, TF over GST control)"
same,binding signal,SPI1,"1.06 fold enrichment (6-mer frequency, TF over GST control)"
same,binding signal,SPIB,"1.23 fold enrichment (6-mer frequency, TF over GST control)"
same,binding signal,ELK3,"1.2 fold enrichment (6-mer frequency, TF over GST control)"
